# Active and inactive are the calls of the source. Unless noted, the rule behind the calls is not given here.
# Columns and labels:
# [1] = tested on: Wnt5a (protein binding on small-molecule microarray); assay: Wnt5a binders on small-molecule microarray, primary screen, biophysical, 635/667 nm fluorescence (AID 1142); details: 635 nm fluorescence, higher = more signal;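 note: fluorescence read at 667 nm with signal to noise per printed feature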
# [2] = cell viability in Huh7 cells, primary screen, cytotoxicity control for HCV replication inhibitor project, CellTiter-Glo luminescence, basal, 48 h (AID 1143); details: Huh7 HCV replicon, higher = more signal, called active from +8 up or from −8 down;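 note: Huh7 hepatoma cells carrying a hepatitis C replication reporter with no stimulus; test concentration not given here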
# [3] = P. aeruginosa biofilm formation inhibitors, primary screen, PAO1 strain, BacTiter-Glo luminescence, LB-PBS (AID 1144); details: 12 h, higher = more signal
# [4] = CREB reporter modulators without forskolin, primary screen, cell-based, PC12, CRE-LacZ reporter, unstimulated (AID 1145); details: no forskolin, luminescence, 4.5 h, higher = more signal, called active from +8 up or from −8 down
# [5] = CREB reporter modulators under forskolin, primary screen, cell-based, PC12, CRE-LacZ reporter, forskolin-stimulated (AID 1146); details: luminescence, 4.5 h, higher = more signal, called active from +8 up or from −8 down;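 note: PC12 cells with 6xCRE LacZ reporter stimulated by forskolin 10 µM; beta-galactosidase reporter signal reflecting CREB driven transcription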
# [6] = molecular target: Streptavidin (Streptomyces avidinii) (UniProt P22629); assay: streptavidin binders on small-molecule microarray, primary screen, artefact control for SMM compound annotation, biophysical, 635/667 nm fluorescence (AID 1147); details: streptavidin binding, higher = more signal;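 note: signal reflects streptavidin binding to arrayed compounds as a control protein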
# Streptavidin (Streptomyces avidinii), sequence (P22629 whole entry, looked up): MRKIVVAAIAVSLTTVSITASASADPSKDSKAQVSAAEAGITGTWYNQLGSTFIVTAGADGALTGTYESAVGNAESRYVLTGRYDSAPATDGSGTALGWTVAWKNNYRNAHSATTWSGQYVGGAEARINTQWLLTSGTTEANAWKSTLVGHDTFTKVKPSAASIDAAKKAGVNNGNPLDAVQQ
# [7] = small-molecule binders of probe aInhba, primary screen, biochemical, small-molecule microarray, 635/667 nm fluorescence (AID 1148); details: higher = more signal;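 note: score merges 667nm spot fluorescence with signal-to-noise for antibody binding to printed compounds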
# Torsin-1A (Homo sapiens) [8] = molecular target: Torsin-1A (Homo sapiens) (UniProt O14656); assay: torsin A binders from cell lysate, primary screen, small-molecule microarray, wild-type, 635/667 nm (AID 1149); details: COS7 hTOR1A-WT lysate, 635 nm fluorescence, higher = more signal
# Torsin-1A (Homo sapiens), sequence (O14656 whole entry, looked up): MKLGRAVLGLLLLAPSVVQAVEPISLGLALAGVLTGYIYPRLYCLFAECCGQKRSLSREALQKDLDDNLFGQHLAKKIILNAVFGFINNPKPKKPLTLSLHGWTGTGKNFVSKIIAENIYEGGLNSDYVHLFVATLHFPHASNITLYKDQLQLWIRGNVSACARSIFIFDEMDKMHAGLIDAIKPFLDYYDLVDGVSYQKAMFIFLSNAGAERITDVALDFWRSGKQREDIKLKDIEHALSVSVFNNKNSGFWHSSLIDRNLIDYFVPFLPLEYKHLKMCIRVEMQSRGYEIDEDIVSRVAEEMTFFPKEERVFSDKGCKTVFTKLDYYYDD
# Torsin-1A (Homo sapiens) [9] = molecular target: Torsin-1A (Homo sapiens) (UniProt O14656); assay: small-molecule binders of mutant TOR1A in lysate, primary screen, cell lysate, small-molecule microarray, COS7 lysate, 635/667 nm fluorescence (AID 1150); details: COS7 hTOR1A mutant lysate, 635 nm fluorescence, higher = more signal;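 note: score pools 667 nm emission and signal to noise measuring lysate protein binding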
# [10] = tested on: Sonic hedgehog protein (Shh); assay: small-molecule binders of Shh protein, primary screen, biochemical, small-molecule microarray, 635/667 nm fluorescence (AID 1151); details: small-molecule microarray binding, 635 nm fluorescence; higher = more signal;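 note: Shh protein binding to compounds spotted on small-molecule microarray slides; score combines spot fluorescence intensity with signal-to-noise across triplicate slides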
# [11] = E. coli DRC41 culture turbidity changes, primary screen, E. coli filamentation inducer project, strain DRC41, OD650, 48 h (AID 1152);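 note: E. coli MC1000 strain DRC41 lacking acrAB efflux pump and sulA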; details: E. coli DRC41 (acrAB sulA), higher = more signal, called active from +8 up or from −8 down
# [12] = small-molecule binders of probe aLefty1, primary screen, biochemical, small-molecule microarray, 635/667 nm fluorescence (AID 1153); details: higher = more signal;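 note: score merges spot fluorescence with signal-to-noise ratio from the scanned slide images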
# [13] = PSAC antagonists in infected red cells, primary screen, cell-based, P. falciparum Indochina, OD700, 1 h (AID 1154); details: P. falciparum Indochina infected RBC osmotic lysis, higher = more signal, called active from +8 up or from −8 down
# [14] = PSAC antagonists in infected red cells, primary screen, cell-based, P. falciparum Indochina, OD700, 2 h (AID 1155);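 note: lysis reports solute entry through the parasite surface anion channel PSAC; channel blockers reduce lysis of infected cells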; details: P. falciparum Indochina infected erythrocytes, osmotic lysis OD700; higher = more signal, called active from +8 up or from −8 down
# [15] = osmotic lysis modulators in infected erythrocytes, primary screen, PSAC antagonist project, cell-based, P. falciparum Indochina, OD700, 3 h (AID 1156); details: higher = more signal, called active from +8 up or from −8 down
# [16] = PSAC antagonists in infected red cells, primary screen, cell-based, P. falciparum Indochina, OD700, 18 h (AID 1157); details: P. falciparum Indochina infected erythrocytes, osmotic lysis OD700, 18 h; higher = more signal, called active from +8 up or from −8 down
# [17] = modulators of S6 phosphorylation in cells, primary screen, cell-based, A549, cytoblot, luminescence, serum-stimulated (AID 1158); details: A549 phospho-S6 cytoblot, 5 h, higher = more signal;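 note: serum-stimulated A549 lung adenocarcinoma cells; signal is phosphorylated S6 detected by cytoblot immunostaining with HRP secondary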
# [18] = molecular target: NADPH oxidase 2 (Homo sapiens) (UniProt P04839); assay: NOX2-dependent H2O2 signal modulators, primary screen, NOX inhibitor project, cell-based, HEK293-NOX2, PMA-stimulated, Amplex Red fluorescence (AID 1159); details: 45 min, higher = more signal, called active from +8 up or from −8 down; note: test concentration not given here
# NADPH oxidase 2 (Homo sapiens), sequence (P04839 whole entry, looked up): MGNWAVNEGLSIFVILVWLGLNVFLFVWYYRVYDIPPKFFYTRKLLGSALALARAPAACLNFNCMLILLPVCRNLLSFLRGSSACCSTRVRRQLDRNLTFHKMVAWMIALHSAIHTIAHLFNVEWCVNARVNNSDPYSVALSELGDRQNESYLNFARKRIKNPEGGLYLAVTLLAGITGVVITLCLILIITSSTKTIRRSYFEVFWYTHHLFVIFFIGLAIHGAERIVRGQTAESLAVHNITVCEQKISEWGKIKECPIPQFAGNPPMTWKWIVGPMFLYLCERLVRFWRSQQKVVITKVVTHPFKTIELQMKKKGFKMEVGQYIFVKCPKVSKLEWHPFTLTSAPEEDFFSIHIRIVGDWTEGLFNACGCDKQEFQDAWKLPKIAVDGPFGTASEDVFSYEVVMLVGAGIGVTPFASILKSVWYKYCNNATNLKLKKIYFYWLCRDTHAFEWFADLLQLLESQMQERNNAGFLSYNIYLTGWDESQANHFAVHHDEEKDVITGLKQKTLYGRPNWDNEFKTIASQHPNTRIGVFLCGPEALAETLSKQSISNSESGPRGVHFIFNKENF
# [19] = molecular target: NADPH oxidase 4 (Homo sapiens) (UniProt Q9NPH5); assay: NOX4-dependent H2O2 signal modulators, primary screen, NOX inhibitor project, cell-based, HEK293-NOX4, tetracycline-induced, Amplex Red fluorescence (AID 1160); details: 45 min, higher = more signal, called active from +8 up or from −8 down
# NADPH oxidase 4 (Homo sapiens), sequence (Q9NPH5 whole entry, looked up): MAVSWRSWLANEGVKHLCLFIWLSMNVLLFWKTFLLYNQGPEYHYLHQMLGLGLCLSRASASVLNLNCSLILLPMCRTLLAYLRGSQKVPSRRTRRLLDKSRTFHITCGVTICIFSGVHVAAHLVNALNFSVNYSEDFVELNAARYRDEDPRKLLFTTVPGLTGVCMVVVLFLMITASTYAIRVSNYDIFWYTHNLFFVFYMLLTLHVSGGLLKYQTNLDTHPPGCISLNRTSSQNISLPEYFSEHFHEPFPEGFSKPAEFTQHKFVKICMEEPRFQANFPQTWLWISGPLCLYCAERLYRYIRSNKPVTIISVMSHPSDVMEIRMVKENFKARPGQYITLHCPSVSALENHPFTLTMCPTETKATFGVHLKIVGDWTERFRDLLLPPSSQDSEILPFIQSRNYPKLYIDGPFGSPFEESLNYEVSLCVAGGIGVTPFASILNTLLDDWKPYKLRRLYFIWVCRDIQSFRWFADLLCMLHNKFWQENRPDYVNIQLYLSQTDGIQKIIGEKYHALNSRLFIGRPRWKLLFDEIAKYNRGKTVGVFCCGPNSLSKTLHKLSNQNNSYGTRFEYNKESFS
# [20] = molecular target: NADPH oxidase 5 (Homo sapiens) (UniProt Q96PH1); assay: NOX5-dependent H2O2 signal modulators, primary screen, NOX inhibitor project, cell-based, HEK293-NOX5, Amplex Red fluorescence (AID 1161); details: HEK293-NOX5, ionomycin, 45 min, higher = more signal
# NADPH oxidase 5 (Homo sapiens), sequence (Q96PH1 whole entry, looked up): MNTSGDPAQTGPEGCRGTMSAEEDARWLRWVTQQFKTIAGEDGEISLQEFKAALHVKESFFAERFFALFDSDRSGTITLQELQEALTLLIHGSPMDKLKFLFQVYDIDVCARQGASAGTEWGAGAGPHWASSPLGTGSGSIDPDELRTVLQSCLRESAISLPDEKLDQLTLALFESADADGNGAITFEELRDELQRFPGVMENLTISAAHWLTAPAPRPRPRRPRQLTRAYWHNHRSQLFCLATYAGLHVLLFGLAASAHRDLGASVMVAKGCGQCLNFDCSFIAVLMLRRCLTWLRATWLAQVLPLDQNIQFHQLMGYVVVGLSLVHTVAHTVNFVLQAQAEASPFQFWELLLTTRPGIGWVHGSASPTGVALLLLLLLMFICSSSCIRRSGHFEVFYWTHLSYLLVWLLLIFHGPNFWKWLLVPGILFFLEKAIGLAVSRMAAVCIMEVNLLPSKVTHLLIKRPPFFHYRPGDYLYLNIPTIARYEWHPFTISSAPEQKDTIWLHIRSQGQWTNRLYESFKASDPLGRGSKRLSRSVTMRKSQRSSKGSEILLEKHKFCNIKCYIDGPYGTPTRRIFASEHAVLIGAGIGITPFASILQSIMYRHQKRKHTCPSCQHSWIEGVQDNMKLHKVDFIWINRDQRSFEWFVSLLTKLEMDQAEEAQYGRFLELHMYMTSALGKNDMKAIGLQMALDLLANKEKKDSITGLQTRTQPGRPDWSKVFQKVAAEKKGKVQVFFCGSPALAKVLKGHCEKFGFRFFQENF
Compound,composite z-score [1],z-score [2],z-score [3],z-score [4],z-score [5],composite z-score [6],composite z-score [7],composite z-score (Torsin-1A (Homo sapiens) [8]),composite z-score (Torsin-1A (Homo sapiens) [9]),composite z-score [10],z-score [11],composite z-score [12],z-score [13],z-score [14],z-score [15],z-score [16],z-score [17],z-score [18],z-score [19],z-score [20]
CN1C(=O)C2C=CC(C(O)c3ccc([N+](=O)[O-])cc3)N(N3CCCCC3)C2C1=O (stereo not given),0.466,0.576 (inactive),-0.711 (inactive),1.01 (inactive),0.316 (inactive),0.901,0.464,0.319,0.603,-0.041,-1.74 (inactive),0.385,2.06 (inactive),1.36 (inactive),-0.0207 (inactive),0.9 (inactive),-0.919,0.114 (inactive),-2.07 (inactive),-1.12
O=C1O[C@@H](c2ccccc2)[C@@H](c2ccccc2)N2[C@@H](c3ccccc3OCCO)[C@]3(C(=O)Nc4ccc(C#CC5=CCCCC5)cc43)[C@@H](C(=O)N3CCCCCCC3)[C@H]12,2.24,-4.53 (inactive),0.189 (inactive),-0.203 (inactive),0.188 (inactive),3.51,2.23,2.81,2.9,1.22,-0.511 (inactive),2.96,-0.0047 (inactive),0.0859 (inactive),-0.339 (inactive),0.68 (inactive),-0.359,0.624 (inactive),0.55 (inactive),-0.797
COC(=O)C(CC#Cc1ccc2c(c1)[C@]1(C(=O)N2)[C@H](c2ccc(OCCO)cc2)N2[C@H](c3ccccc3)[C@H](c3ccccc3)OC(=O)[C@H]2[C@@H]1C(=O)Nc1nc2ccccc2s1)C(=O)OC,0.35,-1.68 (inactive),-1.39 (inactive),-0.375 (inactive),1.33 (inactive),1.53,-0.157,1.36,0.414,0.588,1.99 (inactive),-0.0611,4.42 (inactive),1.76 (inactive),0.66 (inactive),1.82 (inactive),-0.206,1.18 (inactive),0.786 (inactive),1.03
CN(C)CCCC[C@@H]1NC(=O)[C@H]2C[C@@H](C(=O)NCCCCCCN)[C@@H](c3ccc(O)cc3)N2C1=O,0.538,0.181 (inactive),0.523 (inactive),-0.256 (inactive),-0.139 (inactive),1.28,0.308,1.13,0.755,2.03,0.51 (inactive),1.5,0.453 (inactive),0.374 (inactive),1.31 (inactive),0.0314 (inactive),-0.24,0.277 (inactive),0.236 (inactive),0.731
COc1cc2c(cc1O)C(c1cccs1)N(C)CC2 (stereo not given),-0.289,-0.0812 (inactive),0.134 (inactive),-0.374 (inactive),-0.0678 (inactive),-1.17,-0.218,-1.19,-0.597,-0.44,0.158 (inactive),-0.103,4.23 (inactive),1.17 (inactive),-0.0863 (inactive),0.352 (inactive),-0.331,-4.66 (inactive),-2.71 (inactive),-2.33
O=C1C[C@@](C(=O)NC2CC2)(c2ccc([N+](=O)[O-])cc2)[C@@H](c2ccc(CO)cc2I)N1C1CCCCC1,0.693,-3.54 (inactive),-0.691 (inactive),0.495 (inactive),0.714 (inactive),1.38,0.0785,0.207,0.461,2.09,-0.178 (inactive),-0.034,16.5 (active),2.28 (inactive),3.03 (inactive),0.797 (inactive),-0.552,1.37 (inactive),0.666 (inactive),2.04
CNS(=O)(=O)c1ccc(C)cc1,0.365,-1.48 (inactive),-0.307 (inactive),-0.0576 (inactive),-0.391 (inactive),0.385,-0.231,0.293,0.371,0.962,2.78 (inactive),-0.371,-0.699 (inactive),-1.07 (inactive),-0.886 (inactive),-2.23 (inactive),0.929,2.36 (inactive),0.878 (inactive),0.669
CCCC[C@@H]1C[C@H]1[C@@H](NC(=O)C(C)(C)C)c1ccc(C(F)(F)F)cc1,-0.96,-4.27 (inactive),0.0317 (inactive),0.201 (inactive),1.44 (inactive),0.0267,-0.0405,-0.49,-0.869,-1.7,-2.06 (inactive),0.718,5.74 (inactive),0.367 (inactive),1.01 (inactive),-1.37 (inactive),2.6,-4.58 (inactive),-4.44 (inactive),-5.62
CO[C@H]1O[C@H](CO)[C@@H](OC(=O)Nc2ccc(Oc3ccccc3)cc2)[C@H](OC(=O)Nc2ccc3c(c2)OCO3)[C@H]1OC(=O)Nc1ccc2c(c1)OCO2,0.636,-1.48 (inactive),-0.822 (inactive),1.09 (inactive),-0.922 (inactive),0.412,0.443,0.387,0.661,1.41,0.97 (inactive),0.523,7.24 (inactive),0.996 (inactive),0.902 (inactive),0.397 (inactive),1.2,0.706 (inactive),-1.65 (inactive),-0.714
COC(=O)[C@@]1(Cc2ccccc2)N=C(c2ccc(OCCCO)cc2)O[C@H]1c1ccccc1,0.912,-4.45 (inactive),0.35 (inactive),1.45 (inactive),-2.12 (inactive),-0.369,0.0816,0.348,1.74,-0.0883,0.792 (inactive),0.236,23.4 (active),12.2 (active),0.737 (inactive),1.89 (inactive),-0.182,-5.76 (inactive),-0.904 (inactive),-3
Cc1ccc(S[C@]2(C(=O)NCCCN(C)C)CC(=O)N(Cc3cc(C(F)(F)F)cc(C(F)(F)F)c3)[C@@H]2c2ccc(CO)cc2I)cc1,-0.116,-1.21 (inactive),0.463 (inactive),-0.994 (inactive),1.23 (inactive),-0.0724,0.172,-0.314,-0.88,-0.503,0.272 (inactive),1.37,3.48 (inactive),1.12 (inactive),-1.36 (inactive),0.303 (inactive),-0.232,1.28 (inactive),-1.25 (inactive),2.43
O=C(c1ccccc1)N1Cc2ccccc2C[C@@]2(COC(c3ccc(OCCCO)cc3)=N2)C1=O,0.406,-1.71 (inactive),-0.0668 (inactive),2.72 (inactive),-0.152 (inactive),0.298,0.167,0.655,0.787,1.33,-0.298 (inactive),0.39,15.2 (active),1.26 (inactive),4.66 (inactive),0.498 (inactive),-0.107,0.137 (inactive),-0.302 (inactive),-0.983
O=C1C[C@@](C(=O)NCC(F)(F)F)(c2ccc([N+](=O)[O-])cc2)[C@@H](c2ccc(CO)cc2I)N1C1CCCCC1,0.318,-4.26 (inactive),-0.148 (inactive),0.558 (inactive),-0.503 (inactive),0.514,-0.0421,0.281,0.35,0.491,-0.629 (inactive),0.165,16.9 (active),1.79 (inactive),2.56 (inactive),0.599 (inactive),-0.417,0.979 (inactive),-0.0876 (inactive),0.612
COc1ccc([Si](C)(C)[C@H]2[C@H](CC(=O)N3Cc4ccccc4C[C@H]3CO)O[C@@]3(C(=O)N(Cc4cccc(N5CCC5=O)c4)c4ccccc43)[C@@H]2C)cc1,0.512,-3.64 (inactive),0.187 (inactive),7.57 (inactive),-0.86 (inactive),-0.0369,0.0183,0.906,0.838,1.74,-0.372 (inactive),-0.0536,5.46 (inactive),1.63 (inactive),0.011 (inactive),1.09 (inactive),-0.0301,-1.15 (inactive),-0.95 (inactive),-1.44
C=C(C)[C@@H]1CC=C(C(O)C2C=CC3C(=O)N(c4ccccc4)C(=O)C3N2Nc2ccccc2)CC1 (stereo not given in full),0.371,0.0984 (inactive),-1.65 (inactive),0.0569 (inactive),-0.0811 (inactive),2.43,0.906,0.476,0.579,0.456,-0.59 (inactive),1.33,8.1 (active),2.94 (inactive),1.09 (inactive),1.73 (inactive),-0.798,-0.653 (inactive),-3.06 (inactive),-2.48
CN1C(=O)C2C=CC(C(O)C#Cc3ccccc3)N(N3CCCCC3)C2C1=O (stereo not given),1.11,0.913 (inactive),-0.686 (inactive),0.236 (inactive),-0.516 (inactive),0.762,1.1,1.27,1.79,0.841,-0.381 (inactive),0.807,1.24 (inactive),1.09 (inactive),0.83 (inactive),1.17 (inactive),-0.726,-0.23 (inactive),0.191 (inactive),-0.26
C=C[C@H](C)[C@@H](OC(=O)Nc1ccc(OC)cc1)c1ccc(O)c2ccccc12,0.198,-6 (inactive),-0.899 (inactive),0.804 (inactive),0.819 (inactive),-0.387,-0.206,0.308,0.422,1.36,-0.368 (inactive),0.0903,3.54 (inactive),0.265 (inactive),-0.122 (inactive),0.132 (inactive),-0.751,-5.53 (inactive),-1.89 (inactive),-0.55

# Reference: PubChem BioAssay
